Results: PubChem BioAssay (NCI)
About 83,000 compounds went through this panel and 20% of them were active in at least one assay; those are over-represented in the sample as a whole.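 Negative percent growth values reflect cell death: -40 means 40% of the cells present at the start died, and -100 means all died.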 Unmarked numbers belong to inactive results. Active and inactive are the calls of the source. How the source made its calls: active means growth percent below 10; inactive means the rest.

test system: DU-145 prostate; assay: NCI-60 one-dose screen, 48 h (100 = growth as untreated, 0 = no growth, -100 = all killed); conditions: 10 µM unless noted

Row | Compound | growth
1 | COc1cc2cc(Oc3ccc(NC(=O)Nc4ccc(Cl)c(C(F)(F)F)c4)cc3)c(C)nc2cc1OCCN1CCCCC1 | -85.2% (active)
2 | CN1CCN(c2ccc3nc(-c4ccc5nc(-c6ccc(C(F)(F)F)cc6)[nH]c5c4)[nH]c3c2)CC1 | 59.2%
3 | Cc1c(C(=O)Nc2nc(-c3ccccc3)cs2)nnn1-c1ccccc1Br | 51.8% [50 µM]
4 | Clc1ccc(Nc2nc(Nc3ccccc3)nc(Nc3ccc(-c4cc(-c5ccc(Cl)cc5)on4)cc3)n2)cc1 | 32.6%
5 | C=C1CC[C@@H]2[C@@](C)(CCC[C@]2(C)C(=O)O)[C@@H]1CC[C@H](CO)CCO | 112%
6 | COC(=O)CCC(=O)c1ccccc1 | 106%
7 | COc1ncnc2c1ncn2C/C(Br)=C(\Br)CCl | 36.8%
8 | CN1CCC(OC2c3ccccc3CCc3ccccc32)CC1 | 107%
9 | O=[N+]([O-])c1ccc(C=C2C(Cl)=C(Cl)C(Cl)=C2Cl)cc1 | 73%
10 | COc1ccc(OC)c(/C=C2\Oc3cc(O)ccc3C2=O)c1 | 77.5%
11 | COC(=O)[C@@]12CC[C@@H](C)[C@]3(C[C@@H](c4ccoc4)OC3=O)[C@H]1CC[C@@H]1O[C@@]12C | 104%
12 | COc1ccc(-c2nc3sc(C)cn3c2/C=C/C(=O)c2cc(OC)c(OC)c(OC)c2)cc1 | 82.2%
13 | C=CC(=O)N1CC2(CC(n3nc(-c4ccc(Oc5ccccc5)cc4)c4c(N)ncnc43)C2)C1 | 11%
14 | Cc1cc(=O)c2c(C)ccc(C)c2[nH]1 | 115%
15 | O=C1CN2CCC1C/C2=C\c1ccnc2c(Cl)cccc12 (stereo unspecified) | 111%
16 | O=C1c2ccccc2-c2nnc(-c3ccc(Br)cc3)cc21 | 55.8%
17 | COc1ccc(-c2nn(-c3ccc(NC(=O)c4ccc(Cl)c(Cl)c4)cc3)cc2-c2ccncc2)cc1Cl | 68.4%
18 | O=c1oc2ccccc2cc1-c1csc(N=Nc2c(O)[nH]c3ccc(Cl)cc23)n1 | 108%
19 | COc1cc2nc(N3CCC[C@H](NC4=CC(=O)c5ccccc5C4=O)C3)nc(N)c2cc1OC | -54.1% (active)

Row | Compound | growth
20 | O=C1C(N2CCOCC2)=Cc2cccc3cccc1c23 | 104%
21 | CCOC(=O)c1c(-c2cc(OC)c(OC)c(OC)c2)csc1N | 101%
22 | N#Cc1c(-c2cccc(F)c2)cc(-c2ccc(Br)s2)[nH]c1=O | 90.1%
23 | COc1ccc(NC(=O)c2ccc3c(c2)nc(-c2ccc(Cl)cc2)n3-c2cc(C(C)(C)C)[nH]n2)cc1 | 90.2%
24 | Oc1cccc(Nc2nc(-c3ccccn3)cs2)c1 | 122%
25 | O=S(=O)(/N=C1C=C/C(=N\S(=O)(=O)c2ccccc2)c2ccccc2\1)c1ccccc1 | 117%
26 | O=C(COc1cccc(/C=C2\COc3ccccc3C2=O)c1)c1ccccc1 | 101%
27 | Cc1ccc(S(=O)(=O)N2CCc3ccc(O)c4c3C2Cc2cc(Cl)ccc2-4)cc1 (stereo unspecified) | 85.5%
28 | COc1ccc(OC)c(C2C(C#N)=C(N)Oc3cc(O)ccc32)c1 (stereo unspecified) | 107%
29 | CC(=O)N(CC(O)CO)c1c(I)c(C(=O)NCCO)c(I)c(C(=O)NCC(O)CO)c1I (stereo unspecified) | 110%
30 | N#CC1=C(N)Oc2cc(N)ccc2C1c1ccc(F)cc1 (stereo unspecified) | 93.1%
31 | CCN(CC)CCCNc1ccc(C)c2sc3ccccc3c(=O)c12 | 43.2%
32 | COc1ccc(/C=C2\Oc3cc(C)c(Cl)cc3C2=O)cc1OC | 104%
33 | Cc1nc2ccc(Cl)cc2n1C | 115%
34 | COc1ccc(/C=N/NC(=O)c2cnn(CC(O)Cc3ccccc3)c2N)cc1OC1CCCC1 (stereo unspecified) | 91.2%
35 | COc1ccc(-c2csc3c2-n2cccc2C3=O)cc1O | -23.5% (active)
36 | COc1cc(C(F)(F)F)ccc1-c1cc(-c2ccc(F)cc2)n[nH]1 | 95.7%
37 | C[C@@H](Oc1cc(-c2cnn(C3CC4(CCNCC4)C3)c2)cnc1N)c1c(F)ccc(Cl)c1Cl | 37.9%
38 | CC(C)NCC(O)COc1ccc(CCOCC2CC2)cc1 (stereo unspecified) | 111%

test system: K-562 leukemia; assay: as above; conditions: 10 µM unless noted

Row | Compound | growth
39 | COc1cc2cc(Oc3ccc(NC(=O)Nc4ccc(Cl)c(C(F)(F)F)c4)cc3)c(C)nc2cc1OCCN1CCCCC1 | -48.1% (active)
40 | CN1CCN(c2ccc3nc(-c4ccc5nc(-c6ccc(C(F)(F)F)cc6)[nH]c5c4)[nH]c3c2)CC1 | -34.2% (active)
41 | Cc1c(C(=O)Nc2nc(-c3ccccc3)cs2)nnn1-c1ccccc1Br | 20.3% [50 µM]
42 | Clc1ccc(Nc2nc(Nc3ccccc3)nc(Nc3ccc(-c4cc(-c5ccc(Cl)cc5)on4)cc3)n2)cc1 | 40.2%
43 | C=C1CC[C@@H]2[C@@](C)(CCC[C@]2(C)C(=O)O)[C@@H]1CC[C@H](CO)CCO | 106%
44 | COC(=O)CCC(=O)c1ccccc1 | 96.9%
45 | COc1ncnc2c1ncn2C/C(Br)=C(\Br)CCl | 7.96% (active)
46 | CN1CCC(OC2c3ccccc3CCc3ccccc32)CC1 | 96.8%
47 | O=[N+]([O-])c1ccc(C=C2C(Cl)=C(Cl)C(Cl)=C2Cl)cc1 | 7.31% (active)
48 | COc1ccc(OC)c(/C=C2\Oc3cc(O)ccc3C2=O)c1 | 93.2%
49 | COC(=O)[C@@]12CC[C@@H](C)[C@]3(C[C@@H](c4ccoc4)OC3=O)[C@H]1CC[C@@H]1O[C@@]12C | 113%
50 | COc1ccc(-c2nc3sc(C)cn3c2/C=C/C(=O)c2cc(OC)c(OC)c(OC)c2)cc1 | 75.6%
51 | C=CC(=O)N1CC2(CC(n3nc(-c4ccc(Oc5ccccc5)cc4)c4c(N)ncnc43)C2)C1 | 17.7%
52 | Cc1cc(=O)c2c(C)ccc(C)c2[nH]1 | 109%
53 | O=C1CN2CCC1C/C2=C\c1ccnc2c(Cl)cccc12 (stereo unspecified) | 95.7%
54 | O=C1c2ccccc2-c2nnc(-c3ccc(Br)cc3)cc21 | 16.5%
55 | COc1ccc(-c2nn(-c3ccc(NC(=O)c4ccc(Cl)c(Cl)c4)cc3)cc2-c2ccncc2)cc1Cl | 5.86% (active)
56 | O=c1oc2ccccc2cc1-c1csc(N=Nc2c(O)[nH]c3ccc(Cl)cc23)n1 | 98.7%
57 | COc1cc2nc(N3CCC[C@H](NC4=CC(=O)c5ccccc5C4=O)C3)nc(N)c2cc1OC | -48.4% (active)

Row | Compound | growth
58 | O=C1C(N2CCOCC2)=Cc2cccc3cccc1c23 | 30.8%
59 | CCOC(=O)c1c(-c2cc(OC)c(OC)c(OC)c2)csc1N | 45.5%
60 | N#Cc1c(-c2cccc(F)c2)cc(-c2ccc(Br)s2)[nH]c1=O | 24.5%
61 | COc1ccc(NC(=O)c2ccc3c(c2)nc(-c2ccc(Cl)cc2)n3-c2cc(C(C)(C)C)[nH]n2)cc1 | 86%
62 | Oc1cccc(Nc2nc(-c3ccccn3)cs2)c1 | 93.8%
63 | O=S(=O)(/N=C1C=C/C(=N\S(=O)(=O)c2ccccc2)c2ccccc2\1)c1ccccc1 | 91.8%
64 | O=C(COc1cccc(/C=C2\COc3ccccc3C2=O)c1)c1ccccc1 | 17.1%
65 | Cc1ccc(S(=O)(=O)N2CCc3ccc(O)c4c3C2Cc2cc(Cl)ccc2-4)cc1 (stereo unspecified) | 24.7%
66 | COc1ccc(OC)c(C2C(C#N)=C(N)Oc3cc(O)ccc32)c1 (stereo unspecified) | 83.4%
67 | CC(=O)N(CC(O)CO)c1c(I)c(C(=O)NCCO)c(I)c(C(=O)NCC(O)CO)c1I (stereo unspecified) | 97%
68 | N#CC1=C(N)Oc2cc(N)ccc2C1c1ccc(F)cc1 (stereo unspecified) | 24.8%
69 | CCN(CC)CCCNc1ccc(C)c2sc3ccccc3c(=O)c12 | -7.56% (active)
70 | COc1ccc(/C=C2\Oc3cc(C)c(Cl)cc3C2=O)cc1OC | 86.6%
71 | Cc1nc2ccc(Cl)cc2n1C | 92.4%
72 | COc1ccc(/C=N/NC(=O)c2cnn(CC(O)Cc3ccccc3)c2N)cc1OC1CCCC1 (stereo unspecified) | 99.5%
73 | COc1ccc(-c2csc3c2-n2cccc2C3=O)cc1O | 5.65% (active)
74 | COc1cc(C(F)(F)F)ccc1-c1cc(-c2ccc(F)cc2)n[nH]1 | 97.5%
75 | C[C@@H](Oc1cc(-c2cnn(C3CC4(CCNCC4)C3)c2)cnc1N)c1c(F)ccc(Cl)c1Cl | -19.9% (active)
76 | CC(C)NCC(O)COc1ccc(CCOCC2CC2)cc1 (stereo unspecified) | 97.6%
